About 2,000 (36%) of roughly 5,500 compounds were called active. Not shown: some 18% with an inconclusive outcome. Cut-off read from the data, not from the text of the source: active = normalized growth mostly below about 0.91 (no sharp cut-off); inconclusive = no clear call, values can overlap the other calls; inactive = mostly above about 0.92. The list shows a part of the results.
Assay: chemical genetic growth profiling, strain panel (AID 1159580);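 note: tested at 20 µM; growth read once vehicle control cultures reached saturation at 30 °C; 1 = growth at the plate median or of vehicle wells; lower values mean less growth of the strain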
Conditions: S. cerevisiae deletion strains, growth OD

Measured: normalized growth

OCc1c[nH]c2ccccc12
active: locus YCL011C, strain gbp2, stronger effect = lower value 0.815 | locus YDR137W, strain rgp1, stronger effect = lower value 0.741 | locus YEL003W, strain gim4, stronger effect = lower value 0.8 | locus YJL164C, strain tpk1, stronger effect = lower value 0.895 | locus YJL166W, strain qcr8, stronger effect = lower value 0.779 | locus YLR221C, strain rsa3, stronger effect = lower value 0.862 | locus YLR262C, strain YPT6 (second series), stronger effect = lower value 0.663 | locus YLR320W, strain mms22, stronger effect = lower value 0.742 | locus YLR342W, strain FKS1, stronger effect = lower value 0.905 | locus YML120C, strain ndi1, stronger effect = lower value 0.902 | locus YMR205C, strain PFK2, stronger effect = lower value 0.849 | locus YNL071W, strain lat1, stronger effect = lower value 0.622 | locus YOR001W, strain rrp6, stronger effect = lower value 0.854 | locus YOR106W, strain vam3, stronger effect = lower value 0.702 | locus YPL051W, strain arl3, stronger effect = lower value 0.791 | locus YPL240C, strain hsp82, stronger effect = lower value 0.914
inactive: locus YAL021C, strain ccr4, stronger effect = lower value 0.949 | locus YAL026C, strain drs2, stronger effect = lower value 0.991 | locus YAL030W, strain snc1, stronger effect = lower value 0.979 | locus YBL061C, strain skt5, stronger effect = lower value 0.969 | locus YBR009C, strain hhf1, stronger effect = lower value 0.926 | locus YBR023C, strain chs3, stronger effect = lower value 0.955 | locus YBR171W, strain sec66, stronger effect = lower value 0.977 | locus YBR231C, strain swc5, stronger effect = lower value 0.953 | locus YBR279W, strain paf1, stronger effect = lower value 0.956 | locus YCL016C, strain dcc1, stronger effect = lower value 0.957 | locus YCL061C, strain MRC1, stronger effect = lower value 1.01 | locus YCL069W, strain vba3, stronger effect = lower value 0.976 | locus YCR088W, strain abp1, stronger effect = lower value 0.971 | locus YDL005C, strain med2, stronger effect = lower value 0.989 | locus YDL040C, strain nat1, stronger effect = lower value 0.981 | locus YDR001C, strain nth1, stronger effect = lower value 0.99 | locus YDR069C, strain doa4, stronger effect = lower value 0.974 | locus YDR159W, strain sac3, stronger effect = lower value 0.88 | locus YDR195W, strain ref2 1 | locus YDR297W, strain sur2, stronger effect = lower value 0.956 | locus YDR334W, strain swr1, stronger effect = lower value 1 | locus YDR335W, strain msn5, stronger effect = lower value 0.984 | locus YDR392W, strain spt3, stronger effect = lower value 0.856 | locus YEL037C, strain rad23, stronger effect = lower value 0.978 | locus YEL061C, strain CIN8 (second series), stronger effect = lower value 0.975 | locus YER015W, strain faa2, stronger effect = lower value 0.943 | locus YER016W, strain bim1, stronger effect = lower value 0.977 | locus YER111C, strain swi4, stronger effect = lower value 0.992 | locus YER155C, strain BEM2 (second series), stronger effect = lower value 0.966 | locus YFR010W, strain ubp6, stronger effect = lower value 0.984 | locus YGL167C, strain pmr1, stronger effect = lower value 0.978 | locus YGL173C, strain kem1, stronger effect = lower value 0.96 | locus YGL227W, strain vid30, stronger effect = lower value 0.983 | locus YGL240W, strain doc1, stronger effect = lower value 0.911 | locus YGL253W, strain hxk2, stronger effect = lower value 0.98 | locus YHR013C, strain ard1, stronger effect = lower value 0.955 | locus YHR027C, strain rpn1, stronger effect = lower value 0.96 | locus YHR030C, strain SLT2, stronger effect = lower value 1.02 | locus YHR079C, strain IRE1, stronger effect = lower value 1.05 | locus YHR142W, strain chs7, stronger effect = lower value 0.948 | locus YJL092W, strain hpr5, stronger effect = lower value 0.979 | locus YJL095W, strain BCK1 (second series), stronger effect = lower value 0.944 | locus YJL095W, strain BCK1, stronger effect = lower value 0.979 | locus YJL115W, strain asf1, stronger effect = lower value 0.981 | locus YJL129C, strain trk1, stronger effect = lower value 0.879 | locus YJL154C, strain vps35, stronger effect = lower value 0.987 | locus YJL187C, strain SWE1, stronger effect = lower value 0.958 | locus YJR066W, strain TOR1, stronger effect = lower value 0.961 | locus YKL160W, strain elf1, stronger effect = lower value 0.907 | locus YKR026C, strain gcn3, stronger effect = lower value 0.998 | locus YKR091W, strain srl3, stronger effect = lower value 0.99 | locus YLL001W, strain dnm1, stronger effect = lower value 1 | locus YLL026W, stronger effect = lower value 0.976 | locus YLL041C, strain sdh2, stronger effect = lower value 0.979 | locus YLR113W, strain HOG1, stronger effect = lower value 1 | locus YLR258W, strain gsy2, stronger effect = lower value 0.939 | locus YLR357W, strain rsc2, stronger effect = lower value 0.977 | locus YLR370C, strain arc18, stronger effect = lower value 0.982 | locus YLR384C, strain iki3, stronger effect = lower value 0.976 | locus YMR058W, strain fet3, stronger effect = lower value 0.991 | locus YMR125W, strain sto1, stronger effect = lower value 0.974 | locus YMR129W, stronger effect = lower value 1 | locus YMR231W, strain pep5, stronger effect = lower value 0.968 | locus YNL183C, strain NPR1, stronger effect = lower value 0.931 | locus YNL209W, strain ssb2, stronger effect = lower value 0.969 | locus YNL248C, strain rpa49, stronger effect = lower value 0.997 | locus YNL322C, strain KRE1 (second series), stronger effect = lower value 0.996 | locus YNR049C, strain mso1, stronger effect = lower value 0.99 | locus YOR070C, strain gyp1, stronger effect = lower value 0.93 | locus YOR080W, strain dia2, stronger effect = lower value 1 | locus YOR083W, strain WHI5, stronger effect = lower value 0.987 | locus YOR231W, strain MKK1, stronger effect = lower value 1.04 | locus YOR265W, strain rbl2, stronger effect = lower value 0.972 | locus YOR270C, strain vph1, stronger effect = lower value 0.974 | locus YOR290C, strain snf2, stronger effect = lower value 0.963 | locus YPL078C, strain atp4, stronger effect = lower value 0.983 | locus YPL106C, strain sse1, stronger effect = lower value 0.952 | locus YPL256C, strain CLN2, stronger effect = lower value 1.08

CC(=O)NCCc1c[nH]c2ccccc12
inactive: locus YAL013W, strain DEP1, stronger effect = lower value 1 | locus YAL040C, strain CLN3, stronger effect = lower value 1.01 | locus YCL061C, strain MRC1 (second series), stronger effect = lower value 1 | locus YDR150W, strain NUM1, stronger effect = lower value 1 | locus YER002W, strain NOP16, stronger effect = lower value 1 | locus YJR075W, strain HOC1, stronger effect = lower value 1 | locus YNL175C, strain NOP13, stronger effect = lower value 1.01 | locus YNL197C, strain WHI3, stronger effect = lower value 1 | locus YNL224C, strain SQS1, stronger effect = lower value 1.01 | locus YOR083W, strain WHI5 (second series), stronger effect = lower value 1.02 | locus YPL055C, strain LGE1, stronger effect = lower value 1
